DT40 TDP1 no CPT: qHTS for Inhibitors of human tyrosyl-DNA phosphodiesterase 1 (TDP1): qHTS in cells in absence of CPT; DT40 Tdp1-/- hTDP1 cells, no CPT, ATP luminescence, 48 h; Potency, µM (doses to about 46.2 µM), inactives show top-dose activity change, negative = growth inhibition, hits mostly inhibitors; actives 15% (n = 420,000); AID 686978, 2013; note: potency is the fitted concentration of half-maximal effect; nearly all actives have a fitted effect of over 55% in size
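Stably hTDP1-transfected Tdp1-null chicken DT40 cells were treated with library compounds minus camptothecin and grown for at least 48 hr at 37 °C, after which cellular ATP was quantified by luminescence.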
HT1080 IDH1KD tx: qHTS for induction of synthetic lethality in tumor cells producing 2HG: qHTS for the HT-1080-IDH1KD cell line | HT-1080 IDH1 knockdown viability, ATP luminescence, 48 h | Potency, µM (titrated, usually from 46.1 µM), for inactives: at the highest dose activity, negative = toxicity, usual class: cytotoxic | actives 2% (n = 360,000);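 note: potency is the fitted concentration of half-maximal effect; 0% = DMSO wells and -100% = cell-free medium wells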
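In this qHTS, HT-1080 cells depleted of IDH1 are exposed for 48 h at 37 °C to compound titrations. Toxicity is scored from CellTiter-Glo luminescence, with DMSO as full viability and medium alone as none.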
IL-1B inflam inh: qHTS for Inhibitors of Inflammasome Signaling: IL-1-beta AlphaLISA Primary Screen; THP-1 LPS/ATP IL-1B secretion, AlphaLISA, 16 h; active compounds read low; activity change, % at 57.5 µM; actives 4.7% (n = 360,000); in the data active = activity change below about -50%; inconclusive = mostly about -30% to -49%
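Secreted IL-1B measured by AlphaLISA bead assay after 16 h compound exposure of THP-1 cells; compounds (final up to 57.5 uM) added 1 h before LPS (250 ng/mL) and ATP (1.25 mM) stimulation; lower signal means less secretion.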
DT40 TDP1 CPT: qHTS for Inhibitors of human tyrosyl-DNA phosphodiesterase 1 (TDP1): qHTS in cells in presence of CPT; chicken DT40 Tdp1-/-;hTDP1 cells + 20 nM CPT, ATP luminescence, 48 h; actives 12% (n = 420,000); Potency, µM (series often up to 46.2 µM), without a hit: top-dose activity change, negative = growth inhibition, actives largely listed as inhibitors; AID 686979, 2013; note: potency is the fitted concentration of half-maximal effect; nearly all actives have a fitted effect of over 55% in size
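Chicken DT40 Tdp1-/- cells stably complemented with human TDP1 were seeded at 400 cells/well in medium containing 20 nM camptothecin, exposed to pin-transferred compounds, and grown at 37 °C for at least 48 hr. Viability was read as ATP luminescence.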
HT1080-NT tox: qHTS for induction of synthetic lethality in tumor cells producing 2HG: qHTS for the HT-1080-NT fibrosarcoma cell line; HT-1080-NT fibrosarcoma viability, CellTiter-Glo ATP luminescence, 48 h; Potency, µM (titrated, usually from 46.1 µM), for inactives: at the top dose activity, negative = less viability, usual class: cytotoxic; actives 1.6% (n = 360,000);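 note: NT is the 2HG producing partner of a matched IDH1 knockdown line; potency is the fitted concentration of half-maximal effect; 0% = DMSO-treated cells and -100% = media-only wells without cells; nearly all actives have a fitted effect of over 55% in size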
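Luminescent CellTiter-Glo readout after 48 hours of compound exposure at 37 degrees C defined viability of HT-1080-NT cells. Activity was normalized to DMSO wells and cell-free media wells; concentration-response curves were fitted and assigned curve classes.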
* = called active by the depositor; ? = inconclusive; nt = no result shown; [ ] = another dose, or the depositor's remark. Rows were chosen to be rich in hits. Some 19% of all compounds tested hit in one or more screens of this group. Unless noted, calls come from the whole dose curve; as a rule, active = well fitted curve in the direction sought with a large enough effect; inconclusive = small, poorly fitted or top-dose-only effect, or another doubt; inactive = no such curve, though single readings can be large; an effect the other way counts as inactive or inconclusive. Unless noted, % is set by controls: 0 for no effect and ±100 for the full control effect.

SMILES	DT40 TDP1 no CPT	HT1080 IDH1KD tx	IL-1B inflam inh	DT40 TDP1 CPT	HT1080-NT tox
Cc1ccc(CNC(=O)c2cnc3ccccc3n2)cc1	-24%	-19%	8	-26%	-29%
COc1cc(NC(=O)C2CCC(CNc3c(N4CCCCC4)c(=O)c3=O)CC2)cc(OC)c1 (stereo unspecified)	?	5%	-7	-8%	?
O=C(Nc1ccc(N2CCCC2)cc1)c1cccc(Cl)c1Cl	16µM*	-15%	-18	?	-15%
COc1ncc2ncc(=O)n(CCC#N)c2n1	-9%	nt	nt	-7%	nt
O=C(Nc1cccc(S(=O)(=O)N2CCCCCC2)c1)C1CCN(C(=O)c2ccc(Cl)cc2)CC1	?	-21%	?	18µM*	?
CCOc1ccc(-c2cccc(NS(=O)(=O)c3c(C)cc(C)cc3C)c2)nn1	23µM*	nt	nt	?	nt
CC12CCC(C(=O)n3c1nc1ccccc13)C2(C)C (stereo unspecified)	21µM*	-22%	?	18µM*	1%
CCCCc1ccc(NC(=O)c2cc(-c3ccc(C)c(F)c3)on2)cc1	-8%	nt	nt	-3%	nt
CC1CCCN(C(=S)SCC(=O)c2cc(Br)cc(Br)c2O)C1 (stereo unspecified)	2.9µM*	-27%	12	4.1µM*	-16%
CCOC(=O)c1c(S(=O)(=O)N2CCC(C(=O)N3CCN(c4cc(C)ccc4C)CC3)CC2)c(C)n(C)c1C	23µM*	nt	nt	?	nt
O=C(CN1CCCCC1)NCC1(c2ccccc2)CCCC1	?	-2%	0	-15%	4%
Cc1ccc(CN=Cc2[nH]c3ccc(Br)c(Cl)c3c2O)cc1	21µM*	18µM*	0	?	-24%
O=C1CCCN1c1cccc(Br)c1	-3%	0%	21	-13%	1%
CCn1c(=O)n(CC)c2cc(N3CCCCC3)c(NC(=O)Nc3cc(C)cc(C)c3)cc21	6.5µM*	nt	nt	5.8µM*	nt
Cc1nc2cc(NC(=O)[C@@H]3C[C@@H](Sc4ccccn4)CN3Cc3ccccc3F)ccc2s1	-3%	nt	nt	-4%[9.04 µM]	nt
CCCN(CC(=O)Nc1ccccc1C)C(=O)CCCOc1ccc(Br)cc1	18µM*	-11%	4	?	-1%
Cc1c(C(=O)N2CCOCC2)oc2c1-c1nn(CC(=O)NCc3cccc(Cl)c3)cc1CC2	16µM*	nt	nt	?	nt
COC(=O)C1(C(=O)OC)c2ccccc2CN(S(=O)(=O)c2ccc(C)cc2)C1CC(C)=O (stereo unspecified)	-2%	6%	15	6%	13%
COc1ccccc1C(=O)N[C@@H]1c2ccccc2C2(CCN(Cc3ccc4c(c3)OCO4)CC2)[C@H]1O	?	nt	nt	-5%[9.04 µM]	nt
CC(=O)c1ccc(OCc2nnn(CC(=O)NS(=O)(=O)c3ccc(C)cc3)c2-c2ccccc2)cc1	-3%	22%	22	0%	?
COc1ccccc1C(=O)Oc1ccccc1C(=O)Nc1ccccc1	?	3%	20	?	-2%
O=[N+]([O-])c1cccc(-c2cc(-c3cc(Br)ccc3O)[nH]n2)c1	21µM*	?	-89*	?	?
Cc1ccc(S(=O)(=O)CC(=O)N(CCCN(C)C)c2nc3ccc(C)cc3s2)cc1	-4%	-17%	-55*	3%	1%
O=S(=O)(c1ccc(NC(=S)NCc2ccc(F)cc2)cc1)N1CCOCC1	?	-8%	-2	?	-3%
COCCOC(=O)c1c(NC(=O)CN2CCCc3ccccc32)sc(C(N)=O)c1C	?	2%	21	?	-1%
SMILES	DT40 TDP1 no CPT	HT1080 IDH1KD tx	IL-1B inflam inh	DT40 TDP1 CPT	HT1080-NT tox
Cc1ccc(/C=C/S(=O)(=O)NCC(=O)OCC(=O)N2CC(=O)Nc3ccccc32)cc1	11%	1%	41	2%	17%
Cc1c(C(=O)/C=C/c2ccccc2F)c2cc(O)ccc2n1C	?	4%	-11	-17%	4%
COc1ccc(-c2cccc(-c3nc4ccc(Cl)cn4c3NC3CCCCC3)c2)cc1	21µM*	1%	-13	18µM*	6%
CN1CCN(C2(CNC(=O)c3ccc(C(C)(C)C)cc3)CCCCC2)CC1	16µM*	nt	nt	?	nt
CC1(C)N=C(SCC(=O)Nc2ccc(Cl)cc2)C(c2ccccc2)=N1	?	-17%	-87*	?	-3%
COc1ccc(C2C=C(c3ccccc3)Nc3nc(NC(=O)/C=C/c4ccc(F)cc4)nn32)cc1 (stereo unspecified)	21µM*	nt	nt	21µM*	nt
Cc1ccc(S(=O)(=O)N(C)CCCC(=O)Nc2ccc(F)cc2)cc1	-25%	-1%	1	21µM*	0%
CCN(C(=O)c1c(C)oc2ncnc(N3CCCCC3)c12)c1cc(C)ccc1C	18µM*	nt	nt	?	nt
O=S(=O)(/C=C/c1ccccc1)N1CCN(Cc2ccccc2)CC1	-22%	-8%	-20	2%	-6%
Cc1ccccc1C(=O)NNc1ccc(-c2csnn2)cc1	-17%	8.2µM*	nt	4%	?
CCc1ccc(CNC(=O)CSc2c3c(nc4ccc(Cl)cc24)CCCC3)cc1	?	nt	nt	-23%	nt
Cc1ccccc1C(=O)N1CCN(c2ccc([N+](=O)[O-])c(NCc3ccco3)c2)CC1	?	-5%	-11	?	-11%
O=C(O)c1cccc(Nc2nc(-c3cccnc3)nc3ccccc23)c1	?	-19%	28	?	2%
O=C(Nc1cccc(-n2cnnn2)c1)c1cnccc1Cl	1%	0%	-3	23%	-4%
Cc1nnsc1S(=O)c1ccc(Br)cc1 (stereo unspecified)	?	-1%	-8	18µM*	-3%
Fc1ccc(OCCOCCNCC2CCCO2)cc1 (stereo unspecified)	-6%	0%	12	-8%	0%
CCCCCCCCCn1c2c(c(=N)c3c1CCC3)CCCC2	0.018µM*	4.6µM*	-99*	0.026µM*	7.3µM*
Cc1ccc(Nc2c(N)c(=O)oc3ccccc23)cc1	26µM*	?	1	?	?
